Compounds without any hit were thinned out: in the full panel of roughly 83,000, 20% have a hit.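 Compound tested at a single concentration for 48 hours in 96-well plates; a percent growth value below 10 was scored as active.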 The source made the active and inactive calls.
test system: PC-3 prostate; experiment: NCI-60 one-dose screen, 48 h (100 = growth as untreated, 0 = no growth, -100 = all killed); conditions: 10 µM unless noted
Protocol: Growth inhibition of the PC-3 human tumor cell line is measured as a screen for anti-cancer activity. Cells are grown in 96 well plates and exposed to the test compound for 48 hours. Compounds are tested at a single concentration, which is 10^-5 M for most compounds. The reported endpoint is percent growth (GI% or GIPRCNT), where numbers from 0 - 100% represent growth inhibition, and numbers from -100% - 0 represent cell death. For example, a value of 40 represents 60% growth inhibition. A value of 0 means no net growth occurred over the course of the experiment. A value of -40 indicates 40% of cells at the beginning of the experiment died by the end of the experiment. A value of -100 means all cells are dead at the end of the experiment.
NCI-60 Human Tumor Cell Lines Screen was performed using the standard one-dose NCI protocol, which is described in more detail at https://dtp.cancer.gov/discovery_development/nci-60/default.htm.
Compounds with GIPRCNT values below 10 were considered active. Activity score was based on GIPRCNT using the following formula: […]
Score is 0 for GIPRCNT values of 100 or above, 50 for GIPRCNT values of 0, and 100 for GIPRCNT values of -100.

Q: With `COc1cc2nc(Cl)nc(Nc3cccc(C(=O)/C=C/c4ccc(Br)cc4)c3)c2cc1OC` as the molecule, how does the growth read?
A: 65.5% (inactive)

Q: For `C=C1C(=O)O[C@H]2[C@H]1CC/C(COC(=O)NCc1cc3ccccc3[nH]1)=C\CC[C@@]1(C)O[C@@H]21`, which growth is on record?
A: 38% (inactive)

Q: `c1ccc(-c2nc(Nc3ccc(-c4nc5ccccc5[nH]4)cc3)nc(N3CCOCC3)n2)cc1` was tested. Which growth did it give?
A: -35.5% (active)

Q: How did the growth turn out when `Cc1cc(N=O)cc(C(C)(C)C)c1O` was run?
A: 74.5% (inactive)

Q: For `N#C/C(=C\c1ccc(-c2ccc(Br)cc2)o1)c1nc(-c2ccco2)cs1`, which growth is on record?
A: 91.5% (inactive)

Q: With `c1ccc2[nH]c(-c3ccc(Nc4nc(N5CCCCC5)nc(N5CCOCC5)n4)cc3)nc2c1` as the molecule, how does the growth read?
A: 12.4% (inactive)

Q: With `CC/C=C\C[C@H]1CC=C2C(=O)C=C[C@@H]2CC=CCCCC(=O)O[C@@H](CCCCC)CC=C2C(=O)C=C[C@@H]2CC=CCCCC(=O)O[C@@H](CCCCC)CC=C2C(=O)C=C[C@@H]2CC=CCCCC(=O)O[C@@H](CCCCC)CC=C2C(=O)C=C[C@@H]2CC=CCCCC(=O)O1` as the molecule, how does the growth read?
A: 13.5% [7.9 µM] (inactive)

Q: With `COc1cc(NC(C)CN(CC(C)C)C(C)C)c2ncccc2c1` (stereo not given) as the molecule, how does the growth read?
A: 80.5% (inactive)

Q: `COC(=O)[C@]12CC[C@@H](C)[C@H](C)[C@@H]1C1=CC[C@@H]3[C@@]4(C)C=C(O)C(=O)C(C)=C4CC[C@@]3(C)[C@]1(C)CC2` was tested. Which growth did it give?
A: 12.7% (inactive)

Q: With `Cc1ccc(N(CC(=O)Nc2ccc(S(=O)(=O)N3CCC(N4CCCC4)CC3)cc2)S(=O)(=O)c2ccc(Cl)cc2)cc1` as the molecule, how does the growth read?
A: 12% (inactive)

Q: With `COc1cc(C(=O)/C=C/c2cc(-c3ccc4c(c3)OCO4)n[nH]2)cc(OC)c1OC` as the molecule, how does the growth read?
A: 6.51% (active)

Q: For `Cc1nn(-c2ccc(Cl)cc2)c(=O)n1CCn1cnc2ccccc21`, which growth is on record?
A: 104% (inactive)

Q: `C[C@@H](C(=O)O)c1ccc2c3cc(Cl)ccc3n(Cc3cc(=O)oc4ccc(Cl)cc34)c2c1` was tested. Which growth did it give?
A: 98.3% (inactive)

Q: With `Cc1ccc(-c2nc([P+](c3ccccc3)(c3ccccc3)c3ccccc3)c(N3C[C@H]4C[C@H](C3)c3cccc(=O)n3C4)o2)cc1` as the molecule, how does the growth read?
A: 82.7% (inactive)

Q: Which growth does the source give for `N#Cc1c(-c2ccc(O)cc2)c2c(N)nn(-c3ccccc3)c2[nH]c1=O` here?
A: 102% (inactive)

Q: With `c1ccc(C2Cc3ccccc3C2=NC2CCCCC2)cc1` (stereo not given) as the molecule, how does the growth read?
A: 84.4% (inactive)

Q: With `CCSc1ncnc2c1ncn2C1OC(CO)C(O)C1O` (stereo not given) as the molecule, how does the growth read?
A: 16.8% (inactive)

Q: `CCN(CC)C(=O)CCCCCn1c2ccccc2c2c3c(c4c5ccccc5[nH]c4c21)C(=O)N(O)C3=O` was tested. Which growth did it give?
A: 30% (inactive)

Q: `C=C1C(=O)O[C@H]2[C@H]1CC/C(Cn1cc(-c3ccc(OC)cc3)nn1)=C\CC[C@@]1(C)O[C@@H]21` was tested. Which growth did it give?
A: 39.4% (inactive)

Q: How did the growth turn out when `COc1ccc(/C=C2\N=C(c3ccccc3)N(c3cc(OC)c(OC)cc3C(=O)N3N=C(C)CC3=O)C2=O)cc1` was run?
A: 89.4% (inactive)

Q: For `CC1(C)C(=O)/C(=C\c2ccco2)C[C@]2(C)[C@H]3CC[C@@H]4[C@@H](C(=O)/C=C/c5ccco5)CC[C@@]4(C)[C@]3(C)CC[C@@H]12`, which growth is on record?
A: 80.4% (inactive)

Q: How did the growth turn out when `N#CC1C(=N)Cc2ccccc2-c2ccccc21` (stereo not given) was run?
A: 62.1% (inactive)

Q: With `Cc1nn2c(-c3nc4cc(Cl)c(Cl)cc4[nH]3)c(-c3ccc(F)cc3)nc2s1` as the molecule, how does the growth read?
A: 24.6% (inactive)

Q: For `Cn1cc(-c2csc(-c3cn(C(=O)OC(C)(C)C)c4ccc(Br)cc34)n2)c2cccnc21`, which growth is on record?
A: 87.5% (inactive)

Q: For `Nc1c2c(nc3ccc(Cl)cc13)CC(c1ccccc1)CC2=O` (stereo not given), which growth is on record?
A: 54.8% (inactive)

Q: How did the growth turn out when `CC(=O)n1c(/C(C#N)=C/c2ccc(N(C)C)cc2)cc2ccccc21` was run?
A: 39.4% (inactive)

Q: Which growth does the source give for `O=C(c1ccccc1)C(CN1CCOCC1)c1ccccc1` (stereo not given) here?
A: 48.7% (inactive)

Q: Which growth does the source give for `Nc1c2c(nc3ccc(Br)cc13)CC(c1ccccc1)CC2=O` (stereo not given) here?
A: 40.4% (inactive)

Q: With `COc1cccc(-c2nn(-c3ccccc3)cc2-c2ccnc(NCCNS(=O)(=O)c3ccccc3)c2)c1` as the molecule, how does the growth read?
A: 17.5% (inactive)

Q: Which growth does the source give for `COc1cc(/C=N/NC(=S)NNC(=S)NC2CCCCC2)cc(OC)c1OC` here?
A: 81.3% (inactive)

Q: How did the growth turn out when `CC1(C)CC[C@]2(CO)CC[C@]3(C)C(=CC[C@@H]4[C@@]5(C)CC[C@H](NCO)C(C)(C)[C@@H]5CC[C@]43C)[C@@H]2C1` was run?
A: 7.13% (active)

Q: `Cn1cc(-c2csc(-c3cn(CCN)c4ccc(Br)cc34)n2)c2cccnc21` was tested. Which growth did it give?
A: 66.3% (inactive)

Q: `C=C(C)[C@@H]1CC[C@]2(C=NCCCNCCCCNCCCN)CC[C@]3(C)[C@H](CC[C@@H]4[C@@]5(C)CCCNC(C)(C)[C@@H]5CC[C@]43C)[C@@H]12` was tested. Which growth did it give?
A: 85.9% (inactive)

Q: With `CN1CCN(CC#CCn2c3c(c4ccccc42)C[C@]2(C)[C@H]4CC[C@@H]5[C@H]6[C@H]7OC(=O)[C@@]6(CCC7(C)C)CC[C@@]5(C)[C@]4(C)CC[C@H]2C3(C)C)CC1` as the molecule, how does the growth read?
A: 58.5% (inactive)

Q: How did the growth turn out when `C#CCn1c2c(c3ccccc31)C[C@]1(C)[C@H]3CC[C@@H]4[C@@H]5C(=CCC[C@H]5C(=C)C)CC[C@@]4(C)[C@]3(C)CC[C@H]1C2(C)C` was run?
A: 97.3% (inactive)

Q: Which growth does the source give for `Cc1ccc(-c2nn(Cc3cn(-c4cc(C)nc5ccccc45)nn3)c3ncnc(N)c23)cc1` here?
A: 49% (inactive)

Q: Which growth does the source give for `COc1ccc(-c2nc3ncccn3c2-c2nc3ccc(Br)cc3[nH]2)cc1` here?
A: 65.5% (inactive)

Q: How did the growth turn out when `O=C1NC(c2ccc(Cl)c(Cl)c2)=C/C1=C\c1ccccc1` was run?
A: 79.2% (inactive)

Q: `O=C(O[C@@H]1Cc2c(O)cc(O)cc2O[C@@H]1c1cc(O)c(O)c(O)c1)c1cc(O)c2c(c1)OCO2` was tested. Which growth did it give?
A: 83.6% (inactive)

Q: With `NCCn1cc(-c2nc(-c3c[nH]c4ncccc34)cs2)c2ccccc21` as the molecule, how does the growth read?
A: 70.2% (inactive)

Reference: PubChem BioAssay (NCI)
